The record followed here is publication PMC5540273 (PLoS ONE, 2017).

Molecules are shown by their SMILES.

Among the test systems are PIK3C2G; PIK3CA; PIK3CB; PIK3CD; PIK3CG; PIKFYVE; PIM1; PIM2; PIM3.
Common to all, as to conditions: concentration: 1 μM, replicates: in singlicate; n = 1
Another experiment deals with T1, PIK4CB.
T1 construct: gene PI4KB
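Also: KINOMEscan kinase panel screen.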

For the compound `CCn1c(-c2nonc2N)nc2c(C#CC(C)(C)O)ncc(OCCCCN)c21.O=C(O)C(F)(F)F.O=C(O)C(F)(F)F` [GSK507274], the “%Inh” value with PIK3C2G came out at 11%; with PIK3CA, 0%; with PIK3CB, 0%; in the experiment with PIK3CD, 0%; in the experiment on PIK3CG, 0%; with PIK4CB, 0%. For the same compound, the “%Inh” value is 88% in the experiment with PIKFYVE, 69% with PIM1, 85% with PIM2 and 78% with PIM3.
For `NCCCC(NC(=O)c1cc(Br)c(-c2ccnc3[nH]ccc23)s1)c1ccccc1.O=C(O)C(F)(F)F.O=C(O)C(F)(F)F` (stereo not shown) [GSK1287544], the “%Inh” value is reported as 0% with PIK3C2G; 0% with PIK3CA; 100% in the experiment with PIK3CB; 0% in the experiment on PIK3CD; 0% in the experiment on PIK3CG; 0% in the experiment on PIK4CB. Besides, the “%Inh” value in the experiment with PIKFYVE was determined as 0%; in the experiment with PIM1, 59%; in the experiment on PIM2, 93%; in the experiment with PIM3, 22%.
With `CCc1ccc(-c2ccc3c(c2)-c2c(cnn2C)S(=O)(=O)N3C)cc1`, the “%Inh” value in the experiment with PIK3C2G is given as 0%; in the experiment with PIK3CA it was 5%; with PIK3CB it was 0%; in the experiment on PIK3CD, 0%; in the experiment on PIK3CG, 2%; with PIK4CB it was 12%. Besides, the “%Inh” value in the experiment with PIKFYVE turned out to be 53%; in the experiment on PIM1, 1%; in the experiment on PIM2 it was 0%; in the experiment with PIM3, 0%.
For `COCCOCCOc1cc2ncc3c4ccc(C#N)cc4[nH]c3c2cc1OC`, the “%Inh” value came to 12% in the experiment with PIK3C2G; 0% in the experiment with PIK3CA; 0% in the experiment on PIK3CB; 0% in the experiment on PIK3CD; 0% in the experiment on PIK3CG; 0% with PIK4CB. The “%Inh” value in the experiment on PIKFYVE was found to be 47%; in the experiment with PIM1, 29%; in the experiment on PIM2 it was 94%; in the experiment with PIM3, 49%.
With `FC(F)(F)c1ccc(/C=C/c2cncnc2Nc2ccc3[nH]c(Cc4ccccc4)nc3c2)cc1` [GW709199], the “%Inh” value in the experiment on PIK3C2G, in the experiment on PIK3CA, in the experiment with PIK3CB, with PIK3CD, in the experiment with PIK3CG and with PIK4CB was 0% in each case. Besides, the “%Inh” value in the experiment on PIKFYVE is 8%; in the experiment with PIM1, 0%; with PIM2 it was 22%; in the experiment on PIM3 it was 0%.
Regarding `CN1CCN(CCCNc2nccc(-c3c(-c4ccc(F)cc4)nn4cc(C(F)(F)F)ccc34)n2)CC1` [GW621581], the “%Inh” value in the experiment with PIK3C2G turned out to be 3%; with PIK3CA, 0%; in the experiment on PIK3CB, 0%; in the experiment with PIK3CD it was 10%; with PIK3CG, 0%; in the experiment on PIK4CB, 1%. The “%Inh” value in the experiment with PIKFYVE turned out to be 95.6%; in the experiment with PIM1, 10%; in the experiment on PIM2 it was 0%; with PIM3, 0%.
As for `CN(C)S(=O)(=O)c1cc(-c2ccc3nccc(-c4cccc(S(N)(=O)=O)c4)c3c2)cnc1N` [GSK1669921], the “%Inh” value in the experiment on PIK3C2G was 96%; with PIK3CA, 100%; in the experiment with PIK3CB, 96.6%; in the experiment on PIK3CD, 98.8%; with PIK3CG, 99.9%; in the experiment on PIK4CB it was 96.5%. For the same compound, the “%Inh” value with PIKFYVE is recorded as 96.6%; in the experiment with PIM1, 19%; with PIM2 it was 0%; with PIM3, 12%.
Turning to `Cc1ccc(F)c(C(=O)Nc2cccc(-c3nn4ccccc4c3-c3ccnc(Nc4cccc(F)c4)n3)c2)c1F` [GSK361061], the “%Inh” value in the experiment on PIK3C2G, in the experiment on PIK3CA, in the experiment on PIK3CB, in the experiment on PIK3CD, in the experiment on PIK3CG and in the experiment on PIK4CB was 0% in each case. Further, the “%Inh” value with PIKFYVE worked out at 0%; in the experiment with PIM1, 24%; in the experiment on PIM2, 0%; in the experiment on PIM3, 7%.
As to `Cl.c1ccc(-c2ccc3c(Nc4ccc5[nH]ncc5c4)ccnc3c2)nc1` [GW440137], the “%Inh” value stood at 0% with PIK3C2G; 6% in the experiment with PIK3CA; 0% with PIK3CB; 2% with PIK3CD; 5% with PIK3CG; 0% in the experiment on PIK4CB. In addition, the “%Inh” value with PIKFYVE is listed as 7%; in the experiment on PIM1 it was 0%; in the experiment with PIM2 it was 0%; in the experiment with PIM3 it was 9%.
On to `C[C@@H](Oc1cc(-n2cnc3cc(-c4ccnc(NCCS(C)(=O)=O)c4)ccc32)sc1C(N)=O)c1ccccc1Cl` [GSK907232], for which the “%Inh” value with PIK3C2G is given as 0%; with PIK3CA, 0%; with PIK3CB, 0%; in the experiment on PIK3CD it was 39%; in the experiment with PIK3CG, 1%; in the experiment on PIK4CB, 9%. Moreover, the “%Inh” value in the experiment on PIKFYVE amounted to 0%; in the experiment with PIM1 it was 19%; in the experiment on PIM2, 0%; in the experiment on PIM3, 27%.
As for `O=C(Nc1n[nH]c2cc(-c3ccoc3)ccc12)C1CC1` [SB-738481], the “%Inh” value in the experiment on PIK3C2G stood at 0%; with PIK3CA, 0%; with PIK3CB it was 13%; in the experiment with PIK3CD, 5%; with PIK3CG, 12%; with PIK4CB, 8%. Also, the “%Inh” value with PIKFYVE is given as 1%; in the experiment with PIM1, 0%; in the experiment on PIM2 it was 0%; with PIM3, 0%.
Turning to `COc1ccc(-c2coc3ccc(-c4nnc(SCc5ccc(OC)c(C(F)(F)F)c5)o4)cc23)cc1`, the “%Inh” value worked out at 13% in the experiment on PIK3C2G; 0% in the experiment on PIK3CA; 27% in the experiment on PIK3CB; 11% with PIK3CD; 0% with PIK3CG; 0% in the experiment with PIK4CB. Further, the “%Inh” value is 0% in the experiment with PIKFYVE, 0% with PIM1, 18% in the experiment with PIM2 and 4% with PIM3.
On to `Cn1cc(-c2ccc3c(c2)CCN3C(=O)Cc2cccc(F)c2)c2c(N)ncnc21` [GSK2603358], for which the “%Inh” value in the experiment on PIK3C2G was determined as 0%; in the experiment with PIK3CA it was 3%; in the experiment on PIK3CB, 0%; in the experiment with PIK3CD it was 28%; with PIK3CG, 30%; with PIK4CB, 0%. In addition, the “%Inh” value worked out at 11% in the experiment with PIKFYVE, 0% with PIM1, 0% in the experiment on PIM2 and 0% in the experiment with PIM3.
Take `Clc1ccc(-c2nn3ncccc3c2-c2ccnc(Nc3ccc4c(c3)OCCO4)n2)cc1` [GW829116]: the “%Inh” value in the experiment on PIK3C2G, in the experiment on PIK3CA, in the experiment with PIK3CB, in the experiment on PIK3CD, with PIK3CG and in the experiment on PIK4CB was 0% each time. The “%Inh” value came to 25% with PIKFYVE, 13% in the experiment on PIM1, 6% with PIM2 and 0% with PIM3.
As for `Cl.Cl.NCC(NCc1ccc(-c2ccnc3[nH]ccc23)s1)c1ccccc1` (stereo not shown) [GSK1321565], the “%Inh” value stood at 0% in the experiment on PIK3C2G; 0% with PIK3CA; 19% in the experiment on PIK3CB; 2% with PIK3CD; 21% with PIK3CG; 4% with PIK4CB. The “%Inh” value turned out to be 3% in the experiment on PIKFYVE, 17% with PIM1, 0% with PIM2 and 0% with PIM3.
For `Cc1occc1-c1ncc(OC[C@@H](N)Cc2c[nH]c3ccccc23)cc1-c1ccc2[nH]nc(C)c2c1.O=C(O)C(F)(F)F` [GSK682037], the “%Inh” value with PIK3C2G, in the experiment on PIK3CA, in the experiment on PIK3CB, in the experiment with PIK3CD, in the experiment with PIK3CG and with PIK4CB was 0% in each case. Further, the “%Inh” value with PIKFYVE came out at 0%; with PIM1, 39%; in the experiment with PIM2 it was 97.4%; with PIM3, 64%.
